{"source": "the supplement of paper PMC8728848", "binders": {"B1": {"name": "Eosinophil-derived neurotoxin (EDN) (Homo sapiens), P10153 (protein)", "chain": "MVPKLFTSQICLLLLLGLLAVEGSLHVKPPQFTWAQWFETQHINMTSQQCTNAMQVINNYQRRCKNQNTFLLTTFANVVNVCGNPNMTCPSNKTRKNCHHSGSQVPLIHCNLTTPSPQNISNCRYAQTPANMFYIVACDNRDQRRDPPQYPVVPVHLDRII"}}, "assay_in_all_cases": "glycan array binding signal (z-score within array); higher = stronger binding", "conditions_in_all_cases": "glycan notation: IUPAC condensed, linker removed", "key": {"[1]": {"target": "Fuc(a1-2)Gal(b1-3)GlcNAc(b1-2)Man(a1-3)[Fuc(a1-2)Gal(b1-3)GlcNAc(b1-2)Man(a1-6)]Man(b1-4)GlcNAc(b1-4)GlcNAc", "method_in_brief": "(§1)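 Glycan array binding is given as a within-array Z-score, which can be read as non-binding when negative. The arrays, 3228 of them, came from the Consortium for Functional Glycomics database and were retained only where the protein sequence was available. Z-scores were averaged across arrays of the same protein sequence at different concentrations or buffers and across linkers.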"}, "[2]": {"target": "Fuc(a1-2)Gal(b1-4)[Fuc(a1-3)]GlcNAc", "method_in_brief": "as §1"}, "[3]": {"target": "Fuc(a1-2)[Gal(a1-3)]Gal(b1-3)GalNAc", "method_in_brief": "as §1"}, "[4]": {"target": "Fuc(a1-2)[Gal(a1-3)]Gal(b1-3)GlcNAc(b1-2)Man(a1-3)[Fuc(a1-2)[Gal(a1-3)]Gal(b1-3)GlcNAc(b1-2)Man(a1-6)]Man(b1-4)GlcNAc(b1-4)GlcNAc", "method_in_brief": "as §1"}, "[5]": {"target": "Fuc(a1-2)[Gal(a1-3)]Gal(b1-4)GlcNAc(b1-3)GalNAc", "method_in_brief": "as §1"}, "[6]": {"target": "Fuc(a1-2)[GalNAc(a1-3)]Gal(b1-3)GlcNAc(b1-2)Man(a1-3)[Fuc(a1-2)[GalNAc(a1-3)]Gal(b1-3)GlcNAc(b1-2)Man(a1-6)]Man(b1-4)GlcNAc(b1-4)GlcNAc", "method_in_brief": "as §1"}, "[7]": {"target": "Fuc(a1-2)[GalNAc(a1-3)]Gal(b1-4)GlcNAc(b1-3)GalNAc", "method_in_brief": "as §1"}, "[8]": {"target": "Fuc(a1-3)[Gal(b1-4)]GlcNAc6S", "method_in_brief": "as §1"}, "[9]": {"target": "Fuc(b1-3)GlcNAc", "method_in_brief": "as §1"}, "[10]": {"target": "Gal(a1-3)Gal", "method_in_brief": "as §1"}, "[11]": {"target": "Gal(a1-3)Gal(b1-4)[Fuc(a1-3)]GlcNAc(b1-2)Man(a1-3)[Gal(a1-3)Gal(b1-4)[Fuc(a1-3)]GlcNAc(b1-2)Man(a1-6)]Man(b1-4)GlcNAc(b1-4)GlcNAc", "method_in_brief": "as §1"}, "[12]": {"target": "Gal(a1-3)GalNAc", "method_in_brief": "as §1"}, "[13]": {"target": "Gal(b1-3)Gal(b1-4)GlcNAc(b1-2)Man(a1-3)[Gal(b1-3)Gal(b1-4)GlcNAc(b1-2)Man(a1-6)]Man(b1-4)GlcNAc(b1-4)GlcNAc", "method_in_brief": "as §1"}, "[14]": {"target": "Gal(b1-3)GalNAc(a1-3)[Fuc(a1-2)]Gal(b1-4)GlcNAc", "method_in_brief": "as §1"}, "[15]": {"target": "Gal(b1-3)GlcNAc", "method_in_brief": "as §1"}, "[16]": {"target": "Gal(b1-3)GlcNAc(b1-2)Man(a1-3)[Gal(b1-3)GlcNAc(b1-2)Man(a1-6)]Man(b1-4)GlcNAc(b1-4)GlcNAc", "method_in_brief": "as §1"}, "[17]": {"target": "Gal(b1-3)GlcNAc(b1-3)Gal(b1-4)GlcNAc", "method_in_brief": "as §1"}, "[18]": {"target": "Gal(b1-4)GlcNAc(b1-2)Man(a1-3)[Gal(b1-4)GlcNAc(b1-2)Man(a1-6)]Man(b1-4)GlcNAc(b1-4)[Fuc(a1-6)]GlcNAc", "method_in_brief": "as §1"}, "[19]": {"target": "Gal(b1-4)GlcNAc(b1-2)[Gal(b1-4)GlcNAc(b1-4)]Man(a1-3)[Gal(b1-4)GlcNAc(b1-2)Man(a1-6)]Man(b1-4)GlcNAc(b1-4)GlcNAc", "method_in_brief": "as §1"}, "[20]": {"target": "Gal(b1-4)GlcNAc(b1-3)Gal(b1-3)GlcNAc", "method_in_brief": "as §1"}, "[21]": {"target": "Gal(b1-4)GlcNAc(b1-3)Gal(b1-4)[Fuc(a1-3)GlcNAc(b1-6)]Gal(b1-4)Glc", "method_in_brief": "as §1"}, "[22]": {"target": "Gal(b1-4)GlcNAc(b1-3)[Gal(b1-4)GlcNAc(b1-6)]Gal(b1-4)GlcNAc", "method_in_brief": "as §1"}, "[23]": {"target": "Gal(b1-4)GlcNAc(b1-3)[GlcNAc(b1-6)]Gal(b1-4)GlcNAc", "method_in_brief": "as §1"}, "[24]": {"target": "Gal3S(b1-3)[Fuc(a1-4)]GlcNAc", "method_in_brief": "as §1"}, "[25]": {"target": "Gal3S(b1-4)Glc", "method_in_brief": "as §1"}, "[26]": {"target": "Gal3S(b1-4)GlcNAc6S", "method_in_brief": "as §1"}, "[27]": {"target": "Gal6S(b1-4)GlcNAc6S", "method_in_brief": "as §1"}, "[28]": {"target": "GalNAc(b1-4)Gal(b1-4)Glc", "method_in_brief": "as §1"}, "[29]": {"target": "Glc(a1-4)Glc", "method_in_brief": "as §1"}, "[30]": {"target": "Glc(a1-6)Glc(a1-6)Glc", "method_in_brief": "as §1"}, "[31]": {"target": "GlcNAc(a1-4)Gal(b1-4)GlcNAc(b1-3)Gal(b1-4)GlcNAc", "method_in_brief": "as §1"}, "[32]": {"target": "GlcNAc(a1-4)Gal(b1-4)GlcNAc(b1-3)Gal(b1-4)[Fuc(a1-3)]GlcNAc(b1-3)Gal(b1-4)[Fuc(a1-3)]GlcNAc", "method_in_brief": "as §1"}, "[33]": {"target": "GlcNAc(b1-2)[GlcNAc(b1-6)]Man(a1-6)[GlcNAc(b1-2)Man(a1-3)]Man(b1-4)GlcNAc(b1-4)GlcNAc", "method_in_brief": "as §1"}, "[34]": {"target": "GlcNAc(b1-2)[GlcNAc(b1-6)]Man(a1-6)[GlcNAc(b1-2)Man(a1-3)][GlcNAc(b1-4)]Man(b1-4)GlcNAc(b1-4)GlcNAc", "method_in_brief": "as §1"}, "[35]": {"target": "GlcNAc(b1-3)[GlcNAc(b1-4)][GlcNAc(b1-6)]GlcNAc", "method_in_brief": "as §1"}, "[36]": {"target": "GlcNAc(b1-4)GlcNAc", "method_in_brief": "as §1"}, "[37]": {"target": "Man(a1-3)[Man(a1-6)]Man(b1-4)GlcNAc(b1-4)GlcNAc", "method_in_brief": "as §1"}, "[38]": {"target": "Neu5Ac(a2-3)Gal(b1-3)GlcNAc", "method_in_brief": "as §1"}, "[39]": {"target": "Neu5Ac(a2-3)Gal(b1-3)[Neu5Ac(a2-6)]GalNAc", "method_in_brief": "as §1"}, "[40]": {"target": "Neu5Ac(a2-3)Gal(b1-4)GlcNAc(b1-6)[Gal(b1-3)]GalNAc", "method_in_brief": "as §1"}, "[41]": {"target": "Neu5Ac(a2-3)Gal(b1-4)[Fuc(a1-3)]GlcNAc(b1-3)GalNAc", "method_in_brief": "as §1"}, "[42]": {"target": "Neu5Ac(a2-3)GalNAc", "method_in_brief": "as §1"}, "[43]": {"target": "Neu5Ac(a2-6)Gal(b1-4)GlcNAc(b1-2)Man(a1-3)[Gal(b1-4)GlcNAc(b1-2)Man(a1-6)]Man(b1-4)GlcNAc(b1-4)GlcNAc", "method_in_brief": "as §1"}, "[44]": {"target": "Neu5Ac(a2-6)Gal(b1-4)GlcNAc(b1-2)Man(a1-6)Man(b1-4)GlcNAc(b1-4)GlcNAc", "method_in_brief": "as §1"}, "[45]": {"target": "Neu5Ac(a2-8)Neu5Ac(a2-3)[GalNAc(b1-4)]Gal(b1-4)Glc", "method_in_brief": "as §1"}, "[46]": {"target": "Neu5Ac(a2-8)Neu5Ac(a2-8)Neu5Ac(a2-3)[GalNAc(b1-4)]Gal(b1-4)Glc", "method_in_brief": "as §1"}, "[47]": {"target": "Neu5Ac(b2-6)Gal(b1-4)GlcNAc", "method_in_brief": "as §1"}, "[48]": {"target": "Neu5Ac9Ac(a2-3)Gal(b1-3)GlcNAc", "method_in_brief": "as §1"}, "[49]": {"target": "Neu5Gc(b2-6)Gal(b1-4)GlcNAc", "method_in_brief": "as §1"}}, "note": "The full list was thinned out, with the strongest signals kept by preference.", "data": [{"binder": "B1", "values": [{"measurement": "glycan array binding signal (z-score)", "setting": "[1]", "value": 0.954}, {"measurement": "glycan array binding signal (z-score)", "setting": "[2]", "value": -0.438}, {"measurement": "glycan array binding signal (z-score)", "setting": "[3]", "value": -0.092}, {"measurement": "glycan array binding signal (z-score)", "setting": "[4]", "value": 0.666}, {"measurement": "glycan array binding signal (z-score)", "setting": "[5]", "value": -0.523}, {"measurement": "glycan array binding signal (z-score)", "setting": "[6]", "value": 0.308}, {"measurement": "glycan array binding signal (z-score)", "setting": "[7]", "value": 0.483}, {"measurement": "glycan array binding signal (z-score)", "setting": "[8]", "value": 0.272}, {"measurement": "glycan array binding signal (z-score)", "setting": "[9]", "value": -0.332}, {"measurement": "glycan array binding signal (z-score)", "setting": "[10]", "value": -0.363}, {"measurement": "glycan array binding signal (z-score)", "setting": "[11]", "value": 0.387}, {"measurement": "glycan array binding signal (z-score)", "setting": "[12]", "value": -0.593}, {"measurement": "glycan array binding signal (z-score)", "setting": "[13]", "value": 0.187}, {"measurement": "glycan array binding signal (z-score)", "setting": "[14]", "value": 0.269}, {"measurement": "glycan array binding signal (z-score)", "setting": "[15]", "value": -0.339}, {"measurement": "glycan array binding signal (z-score)", "setting": "[16]", "value": -0.33}, {"measurement": "glycan array binding signal (z-score)", "setting": "[17]", "value": 0.648}, {"measurement": "glycan array binding signal (z-score)", "setting": "[18]", "value": 1.36}, {"measurement": "glycan array binding signal (z-score)", "setting": "[19]", "value": -0.461}, {"measurement": "glycan array binding signal (z-score)", "setting": "[20]", "value": -0.443}, {"measurement": "glycan array binding signal (z-score)", "setting": "[21]", "value": 0.142}, {"measurement": "glycan array binding signal (z-score)", "setting": "[22]", "value": 1.13}, {"measurement": "glycan array binding signal (z-score)", "setting": "[23]", "value": 1.36}, {"measurement": "glycan array binding signal (z-score)", "setting": "[24]", "value": 0.104}, {"measurement": "glycan array binding signal (z-score)", "setting": "[25]", "value": -0.269}, {"measurement": "glycan array binding signal (z-score)", "setting": "[26]", "value": -0.506}, {"measurement": "glycan array binding signal (z-score)", "setting": "[27]", "value": -0.122}, {"measurement": "glycan array binding signal (z-score)", "setting": "[28]", "value": -0.211}, {"measurement": "glycan array binding signal (z-score)", "setting": "[29]", "value": -0.482}, {"measurement": "glycan array binding signal (z-score)", "setting": "[30]", "value": 0.261}, {"measurement": "glycan array binding signal (z-score)", "setting": "[31]", "value": 12.5}, {"measurement": "glycan array binding signal (z-score)", "setting": "[32]", "value": 1.45}, {"measurement": "glycan array binding signal (z-score)", "setting": "[33]", "value": -0.199}, {"measurement": "glycan array binding signal (z-score)", "setting": "[34]", "value": 0.017}, {"measurement": "glycan array binding signal (z-score)", "setting": "[35]", "value": 0.413}, {"measurement": "glycan array binding signal (z-score)", "setting": "[36]", "value": -0.215}, {"measurement": "glycan array binding signal (z-score)", "setting": "[37]", "value": -0.552}, {"measurement": "glycan array binding signal (z-score)", "setting": "[38]", "value": -0.205}, {"measurement": "glycan array binding signal (z-score)", "setting": "[39]", "value": 0.143}, {"measurement": "glycan array binding signal (z-score)", "setting": "[40]", "value": 1.16}, {"measurement": "glycan array binding signal (z-score)", "setting": "[41]", "value": 0.955}, {"measurement": "glycan array binding signal (z-score)", "setting": "[42]", "value": 0.007}, {"measurement": "glycan array binding signal (z-score)", "setting": "[43]", "value": 1.86}, {"measurement": "glycan array binding signal (z-score)", "setting": "[44]", "value": 0.578}, {"measurement": "glycan array binding signal (z-score)", "setting": "[45]", "value": 1.66}, {"measurement": "glycan array binding signal (z-score)", "setting": "[46]", "value": -0.121}, {"measurement": "glycan array binding signal (z-score)", "setting": "[47]", "value": 0.387}, {"measurement": "glycan array binding signal (z-score)", "setting": "[48]", "value": -0.207}, {"measurement": "glycan array binding signal (z-score)", "setting": "[49]", "value": 0.153}]}]}
